# About 6,200 (1.8%) of roughly 340,000 compounds were called active. Entries that show only a call come without a potency. Inconclusive results (about 10%) are left out. Only a selection was taken, and actives are over-represented in it overall. Values without a mark were called inactive. Calls come from the whole dose curve; as a rule, active = well fitted activation curve with a large enough effect; inconclusive = small, poorly fitted or top-dose-only effect; inactive = no such curve, though single readings can be large or run the other way.
# Assay: A quantitative high throughput screen for small molecules that induce DNA re-replication in SW480 colon adenocarcinoma cells. Note: nearly all actives have a fitted effect of over 55% in size.
# Details: Hoechst DNA content imaging, 48 h; series mostly up to 46.1 µM
# Method in brief: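 Image-based read-out: total Hoechst fluorescence of nuclei (405 nm excitation, 500-530 nm emission), with hits raising the fraction of high-intensity nuclei. SW480 colon cells incubated 48 hr with compounds at 37 C.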
# Potency is the fitted concentration of half-maximal effect.
SMILES,Potency,re-replication activation
COc1ccc(NS(=O)(=O)c2ccc(C(=O)Nc3c(C)n(C)n(-c4ccccc4)c3=O)cc2)cc1,6.51 µM (active),
N#CC1(Nc2ccc(-c3ccc(Cl)cc3)cc2)CCCC1,inactive,
CCCN(CC(=O)Nc1ccccc1C)C(=O)c1ccc(OCC(=O)N2CCOCC2)c(OCC)c1,inactive,
CN(C(=O)COC(=O)Cc1ccccc1[N+](=O)[O-])C1CCS(=O)(=O)C1 (stereo unspecified),inactive,
O=C(c1ccccc1)N1N=C(c2ccccc2O)CC1c1ccc(Br)cc1 (stereo unspecified),inactive,
COc1ccc(C(CNC(=O)COc2ccccc2OC)N2CCCCC2)cc1 (stereo unspecified),inactive,
COc1ccc(CCNC(=O)Cn2c(=O)n(CC3CCCO3)c(=O)c3ccccc32)cc1OC (stereo unspecified),inactive,
COC(=O)Cc1c(-c2[nH]c3ccccc3c2CC(=O)OC)[nH]c2ccccc12,inactive,
Oc1[nH]c2ccccc2c1N=Nc1c(F)c(F)c(F)c(F)c1F,inactive,
Cc1ccc(S(=O)(=O)N2[C@@H](c3cccc4ccccc34)C(C(=O)O)=C[C@H]2C(C)(C)C)cc1,,-25.3% [at 9.22 µM]
CCN(C(=O)COC(=O)c1ccccc1O)c1cccc2ccccc12,inactive,
CCCNC(=O)c1c(N)n(-c2ccc(S(N)(=O)=O)cc2)c2nc3ccccc3nc12,0.82 µM (active),
COc1ccc(CC(=O)N[C@@H]2c3cc(OC)c(OC)cc3C[C@H]2OCc2ccccc2)cc1,inactive,
CCCN(CCC)S(=O)(=O)c1cc2c(cc1Br)CCN2C(=O)CC,inactive,
COc1ccc(C(=O)NCC(=O)N/N=C/c2ccc([N+](=O)[O-])o2)cc1OC,11.6 µM (active),
CN(NC(=O)c1ccccc1F)c1nc(C(F)(F)F)nc2ccccc12,0.517 µM (active),
COc1ccc(OCCNC(=O)c2cc(C3CC3)nc3c2cnn3C(C)C)cc1,inactive,
O=C(Cc1ccc(Cl)cc1)NC1CCS(=O)(=O)C1 (stereo unspecified),inactive,
O=C1Cc2cc(S(=O)(=O)Nc3cccc(F)c3)ccc2N1,inactive,
O=C1c2ccccc2C(=O)C1C(=O)C1CC1,inactive,
COc1cc2c(cc1OC)C1C(=O)c3cc(OS(C)(=O)=O)c(OC)cc3C1N(C)C2=O (stereo unspecified),7.31 µM (active),
O=C(CC1Sc2ccccc2NC1=O)NNc1ccc(Cl)c(Cl)c1 (stereo unspecified),inactive,
COc1ccc(C(=O)c2c3ccc([N+](=O)[O-])cc3[n+]([O-])n2CCCN)cc1,18.4 µM (active),
O=C1NC[C@@H](c2ccccc2)OC(=O)[C@H](Cc2ccc(F)cc2)CC/C=C/C[C@H]1CC(=O)N(CCO)Cc1ccccc1,inactive,
O=C(Nc1ccccc1Cl)Nc1cccc2cccnc12,inactive,
COc1ccc(-c2onc(C)c2-c2ccc3c(c2)OCCO3)c(O)c1,14.6 µM (active),

SMILES,Potency,re-replication activation
CCCSc1ccc([C@H]2N[C@@](Cc3ccccc3)(C(=O)OC)[C@H]3C(=O)N(C)C(=O)[C@@H]23)cc1,inactive,
CC(=O)Nc1ccc(Nc2nc3c(S(=O)(=O)c4ccc(C)c(C)c4)nnn3c3ccccc23)cc1,18.4 µM (active),
NC(=S)NN=C1CCCC(C(F)(F)F)C1 (stereo unspecified),inactive,
CCc1cc2c(=O)n(-c3ccccc3)c(SCC(=O)O)nc2s1,18.4 µM (active),
OCC(O)C1OCOC(C(O)CO)C1O (stereo unspecified),inactive,
CC(=O)NC(CC(=O)Nc1ccc(S(=O)(=O)N2CCOCC2)cc1)c1ccccc1 (stereo unspecified),inactive,
OCC1(CO)CC2(C1)CC(CO)(CO)C2,inactive,
Cc1ccc(S(=O)(=O)N2CCN(C(=O)COC(=O)CNC(=O)c3ccc(C(C)(C)C)cc3)CC2)c(C)c1,inactive,
FC(F)(F)c1nnc2c3ccccc3c(Cl)nn12,2.59 µM (active),
Cc1ccc(C(=O)N/N=C/c2cccc3ccccc23)cn1,inactive,
CN(C)c1ccc(Nc2c3c4c(cccc4n(C)c2=O)C(=O)c2ccccc2-3)cc1,7.31 µM (active),
NS(=O)(=O)c1ccc(NC(=O)COC(=O)c2cc3ccccc3oc2=O)cc1,inactive,
C#CCNC(=O)C1=C[C@@H](c2ccccc2)[C@H](CCCO)[C@@H](OCC)O1,23.1 µM (active),
CCN1CCC2(CC1)N=C(c1ccc(F)cc1)C(=S)N2C(=O)c1ccc(C)cc1,20.6 µM (active),
Cc1ccc(Br)c(NS(=O)(=O)c2cccc(C(=O)N3CCNC(=O)C3)c2)c1,inactive,
NC(=O)c1ccc(NC(=O)COC(=O)c2c3c(nc4ccccc24)/C(=C\c2ccc4c(c2)OCO4)CCC3)cc1,7.31 µM (active),
CN(CCc1ccccc1)C(=O)c1cccc(NC(=O)Cc2cccc(NC(=O)C3CCCN(C(=O)C4CCC4)C3)c2)c1 (stereo unspecified),inactive,
C=CCn1c(SCC(=O)NCCCO)nc2sc3c(c2c1=O)CCC3,inactive,
O=C(Cc1ccc(Cl)cc1)NC(=S)Nc1ccccc1O,inactive,
Cc1ccc(C(=O)Nc2ccn(C)n2)cc1,18.4 µM (active),
O=C(N/N=C/c1ccccc1O)C1CCCC1,4.61 µM (active),
CC(=O)Nc1ccc(S(=O)(=O)Nc2ccc(N3CCCCC3)cc2)cc1,inactive,
Cc1ccccc1N1CCN(CCCOc2ccc3c(C)cc(=O)oc3c2)CC1,inactive,
CN(C)c1ccc(/C=N/Nc2cc(N3CCOCC3)nc(N3CCOCC3)n2)cc1,inactive,
CC(C)(C)n1cnnc1Sc1ccc([N+](=O)[O-])cn1,18.4 µM (active),
CCOc1ccc(N(C(=O)c2snc(C(N)=O)c2N)C(C(=O)NCC2CCCO2)c2c[nH]c3ccccc23)cc1 (stereo unspecified),inactive,

SMILES,Potency,re-replication activation
COC(=O)CSC1=C(C#N)C(c2ccccc2OC)C(C(=O)OC)C(=O)N1 (stereo unspecified),,0.322% [at 9.22 µM]
N#Cc1c(C(F)(F)F)cc(-c2ccc(Cl)cc2)nc1SCC(=O)O,inactive,
COC(=O)C1=C(C)N(c2ccc(Br)cc2)C(=O)/C1=C\c1ccco1,inactive,
Cc1ccc(S(=O)(=O)CCC(=O)OCC(=O)N(C)Cc2ccccc2)cc1,inactive,
CSCCC(NC(=O)COc1ccccc1)C(=O)N1CCN(c2cccc(C(F)(F)F)c2)CC1 (stereo unspecified),inactive,
O=C(N[C@H]1C/C=C\C(c2ccc(F)cc2)N(Cc2ccccc2)C(=O)C1)OCC1c2ccccc2-c2ccccc21 (stereo partly specified),inactive,
Cc1ccc(NC(=O)COC(=O)C2CC2)cc1S(=O)(=O)N1CCOCC1,inactive,
CC(NC(=O)COC(=O)CCC(=O)c1ccc(Cl)cc1)c1ccccc1 (stereo unspecified),inactive,
C[C@]12CC[C@H](O)CC1=CCC1C2CC[C@@]2(C)C1CC[C@@H]2NC(=O)CCC(=O)O (stereo partly specified),inactive,
COC(=O)c1ccc(N2CCOCC2)c(NC(=O)c2ccc3c(c2)OCCO3)c1,inactive,
CC(C)(C)S(=O)(=O)N1Cc2cc(CO)cc(CCO)c2[C@H]1CCO,inactive,
CCCCN1CC(CO)Oc2cccc(F)c2S1(=O)=O (stereo unspecified),inactive,
COc1ccccc1-c1nc(SC)n[nH]1,inactive,
COc1ccc(-c2cc(C(F)(F)F)nc(NCc3cccnc3)n2)cc1,inactive,
COc1ccc(C2/C(=C(/O)c3ccc4c(c3)CC(C)O4)C(=O)C(=O)N2Cc2ccncc2)cc1 (stereo unspecified),inactive,
COc1ccc(CCNC(=O)c2ccc(NC(=O)CC3SC(N4CCCCC4)=NC3=O)cc2)cc1OC (stereo unspecified),inactive,
CCC(=O)Nc1ccc2nc(C)n(Cc3ccccc3Cl)c(=O)c2c1,inactive,
COc1cccc(CNc2nc(C(F)(F)F)nc3ccccc23)c1,inactive,
CCOC(=O)c1c(C)[nH]c2c1-c1ccccc1C(=O)C2=O,5.17 µM (active),
N#Cc1c(-c2ccccc2)cc(-c2ccccc2)nc1SCC(=O)O,inactive,
Cc1ccc(-n2[nH]c(C)c(/C=N/N3C(=O)c4cccc5cccc(c45)C3=O)c2=O)cc1,16.4 µM (active),
CCOC(=O)C1=CN(Cc2ccc(Br)cc2)S(=O)(=O)N(C)C1C (stereo unspecified),inactive,
CSCCC(NS(=O)(=O)c1ccc(C)cc1)C(=O)N(C)CC(=O)Nc1ccccc1Br (stereo unspecified),inactive,
CCCCN(C)C(=O)C1CCN(Cc2ccccn2)CC1,,-0.529% [at 9.22 µM]
COc1ccc(C2CC(c3cccs3)=NN2C(=O)CCC(=O)O)cc1OC (stereo unspecified),inactive,
O=S1(=O)CSCS(=O)(=O)C1,inactive,

SMILES,Potency,re-replication activation
O=C(Nc1cccc2ncccc12)c1ccc(-c2ccc(Cl)cc2Cl)o1,inactive,
CSc1ncccc1C(=O)Nc1cccc(S(=O)(=O)N2CCOCC2)c1,inactive,
O=C(c1cc(=O)c2ccccc2o1)N1CCN(c2ccccc2)CC1,inactive,
O=C(Nc1cccc(Cl)c1N1CCOCC1)c1cccnc1,inactive,
COc1ccc(-c2ccc3c(c2)[C@@H]2C[C@H](N(C)S(=O)(=O)c4ccccc4)[C@H]([C@H](C)O)C(=O)N2CC3)cc1,inactive,
S=C(NCC1COc2ccccc2O1)Nc1ccc(Br)cc1 (stereo unspecified),inactive,
COc1ccc(CS(=O)/C(Cl)=C(/Cl)C(=O)Nc2ccc(OC)nc2)cc1 (stereo unspecified),0.259 µM (active),
COc1cc(C(=O)OCc2cc(=O)n3ccsc3n2)ccc1OC(C)C,inactive,
COc1ccc(C(=O)COC(=O)c2c(C)noc2C)cc1Cl,inactive,
Cc1ccc(C(=O)COc2cccc(NC(=O)c3ccco3)c2)cc1,inactive,
Cc1cc(C)c([N+](=O)[O-])cc1-c1ccc(/C=N/NC(=O)c2nonc2N)o1,inactive,
COC(=O)COc1cccc2c(=O)n(CC(=O)NCCc3ccc(OC)c(OC)c3)ccc12,inactive,
O=C(O)CC1=C(Nc2ccccc2)C(=O)N(c2ccccc2)C1c1ccc(Cl)cc1 (stereo unspecified),inactive,
O=C(CSc1ncn[nH]1)Nc1ccc(Br)cc1Br,inactive,
Cc1nc2ccccc2c(C(=O)O)c1-c1ccccn1,inactive,
Cc1ccc(/C=N/NC(=S)NC2CCCCC2)o1,inactive,
CCN(CC(=O)Nc1c(F)cccc1F)C(=O)Cc1cccs1,inactive,
COc1cc2c(-c3ccc4c(c3)OCO4)c(-c3ccsc3)oc(=O)c2cc1OC,,-0.829% [at 9.22 µM]
CC(CNC(=O)Cn1cnc2c(OCc3ccccc3)ncnc21)c1ccccc1 (stereo unspecified),inactive,
COc1cc(OC)c(C(=O)NNC(=O)c2ccc(NS(=O)(=O)c3cccs3)cc2)cc1OC,inactive,
CC1CCCCC1NC(=O)Cn1cnc2c1c(=O)n(C)c(=O)n2C (stereo unspecified),inactive,
O=C(NCC1CCCO1)c1cc2c([nH]c3ccccc32)c(-c2ccc(F)cc2)n1 (stereo unspecified),inactive,
c1ccc2sc(NN=C3CCCC3)nc2c1,inactive,
